PubChem BioAssay AID504380 (National Center for Advancing Translational Sciences (NCATS), 2011)
The source made the active and inactive calls. How the calls were made is not given here.

test: RT-PCR Analysis of TSH-dependent transcripts in primary cultures of human thyrocytes; conditions: RT-PCR mRNA levels, 48 h; DIO2 mRNA change: measured here: DIO2 transcript; NIS mRNA change: measured here: NIS transcript, concentration not given here; TG mRNA change: concentration not given here; TPO mRNA change: measured here: TPO transcript, concentration not given here; TSHR mRNA change: measured here: TSHR transcript, concentration not given here
Description: TSH is an alpha/beta heterodimeric glycoprotein hormone secreted from the anterior pituitary gland which belongs to the glycoprotein hormone family. The actions of TSH are mediated by a seven-transmembrane receptor, which upon TSH binding couples preferentially to the G-alpha (s) protein (Gs), resulting in activation of adenylate cyclase and increase in cyclic adenosine 3', 5' monophosphate (cAMP). The TSH receptor (THSR) is mainly expressed in thyroid follicular cells and regulates their growth and function. This cell based assay was conducted on a TSHR transfected HEK 293 cell line, measuring cAMP stimulation using antibody-based Homogeneous Time Resolved Fluorescence (HTRF). Our goal is to identify small molecules that will inhibit (antagonize) the thyroid-stimulating hormone receptor (TSHR), a member of the 7 transmembrane-spanning receptor (7TMR) family of cell surface receptors. TSHR-mediated hyperthyroidism is important in thyroid pathology. The development of small molecule antagonists of TSHR may lead to therapeutic approaches for TSHR-mediated hyperthyroidism caused by constitutively activating mutations or stimulating auto-antibodies associated with Graves' disease. Graves' disease is the leading cause of hyperthyroidism and is caused by autoantibodies that stimulate TSHR (TsAbs) causing thyroid growth and unregulated overproduction of thyroid hormones and existing treatments have liabilities (agranulocytosis). In addition, TSHRs are known to be expressed in multiple extrathyroidal tissues including bone, brain, kidney, testis, fat and cells of the immune system but the role of the TSHR in these tissues is not clear. Therefore, TSHR antagonists/inverse agonists could be used as probes of extrathyroidal TSHR function. Finally, TSHR inverse agonists, which are a subclass of antagonists that inhibit agonist-independent (or basal or constitutive) TSHR signaling, could be used to inhibit TSH-independent signaling in patients with recurrent or metastatic thyroid cancer who are receiving thyroid hormone to suppress TSH. This assays looks for effects on TSH-dependent functions in primary human thyrocytes. Total RNA is purified using RNeasy Micro kits. RT-PCR is performed in 25-ul reactions using cDNA prepared from 100 ng or less of total RNA and Universal PCR Master Mix (Applied Biosystems). mRNA levels are measured using primers and probes from Applied Biosystems. Quantitative RT-PCR results are normalized to GAPDH to correct for differences in RNA input.
Thyroid tissue samples were collected from normal thyroid tissue from patients undergoing total thyroidectomy for thyroid cancer at the National Institutes of Health Clinical Center. Surgical specimens were maintained in Hanks' balanced salt solution (HBSS) on ice, minced into small pieces, and digested with 3 mg/ml collagenase type IV (Life Technologies). Monodispersed cells were plated in 10 ml DMEM with 10% FBS in 10-cm tissue culture dishes and incubated at 37C in a humidified5%CO2 incubator, and after 24 h, the primary cultures of adherent thyroid cells were obtained. For determination of thyroglobulin (TG), thyroid peroxidase (TPO), TSHR, sodium iodide symporter (NIS), or deiodinase type 2 (DIO2) mRNAexpression, thyrocytes were seeded into 12-well plates at a density of 1 x 10^5 cells per well. The cells were incubated in DMEM with 2% FBS and 1 mM 3-isobutyl-1-methylxanthine (IBMX) for 48 h in the presence or absence of compound.

Row | Compound | NIS mRNA change [%] | DIO2 mRNA change [%] | TPO mRNA change [%] | TG mRNA change | TSHR mRNA change [%]
1 | COc1ccc(C2Nc3ccccc3C(=O)N2Cc2ccco2)cc1COc1c(C)cccc1C (stereo not given) | -35 | 0 | -40 | -71% (active) | -33
